# High-throughput results deposited in PubChem BioAssay by National Center for Advancing Translational Sciences (NCATS).
# Only some compounds are listed: those with a hit (about 13% of all), similar ones and a draw of the others.
# Pf growth 96h – Primary qHTS for delayed death inhibitors of the malarial parasite plastid, 96 hour incubation | P. falciparum luciferase reporter growth, 96 h | Potency, µM (titrated, usually from 28.7 µM), for inactives: at the highest dose activity change, negative = inhibition, actives largely listed as inhibitors | hit rate 6.9% among 320,000; also: potency is read from the fitted curve at half-maximal effect
#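 Parasite growth measured via integrated firefly luciferase reporter in P. falciparum. Infected erythrocytes at 2% hematocrit, 0.05% parasitemia final were treated 96 hours at 37 C under 5% CO2, and luminescence was read.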
# HCMV antiviral – qHTS Assay for inhibitors of the human cytomegalovirus (HCMV). activity change, negative = inhibition, % at 57.5 µM. HFF cells, HCMV-luciferase reporter, 72 h; hits give low values. hit rate 4.5% among 410,000. AID 1259415, 2018; in the data active = activity change below about -60%; inconclusive = no clear call, values can overlap the other calls; inactive = above about -39%
#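 Steps: HFFs plated, 16 h 37C; compounds added; HCMV-luciferase added to MOI 1 PFU/cell; 72 h 37C; OneGlo reagent, 5 min room temperature; luminescence read, normalized to controls.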
# HCV inhibitor – qHTS Assay for Inhibitors of Hepatitis C Virus (HCV). Huh7.5.1 HCVcc-Cre infection, luciferase reporter, 44 h. Potency, µM (highest dose often 41.8 µM), for inactives: at the top dose activity change, negative = inhibition, actives largely listed as inhibitors. hit rate 3.4% among 340,000; also: potency is read from the fitted curve at half-maximal effect
#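 Seed cells (1,000/well) for 4 h; treat with compound and infect with HCVcc-Cre, moi about 0.5. Incubate 44 h, then detect luciferase activity.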
# Pf growth 48h – Primary qHTS for delayed death inhibitors of the malarial parasite plastid, 48 hour incubation; P. falciparum luciferase growth in erythrocytes, 48 h; Potency, µM (doses to about 28.7 µM), without a hit: top-dose activity change, negative = inhibition, hits mostly inhibitors; hit rate 5.9% among 310,000; AID 504832, 2011; also: potency is read from the fitted curve at half-maximal effect
#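 Cell-based growth assay: transgenic P. falciparum expressing firefly luciferase, cultured in red cells within RPMI 1640 containing 0.5% w/v Albumax, 24 mM bicarbonate and gentamycin. A drop in luciferase activity indicates inhibition.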
# * = called active by the depositor; ? = inconclusive; . = no result given; [ ] = dose if it differs, or a comment. Unless noted, calls follow the shape of the dose curve; as a rule, active = well fitted inhibition curve with a large enough effect; inconclusive = small, poorly fitted or top-dose-only effect, or another doubt; inactive = no such curve, though single readings can be large or run the other way. % is scaled to controls: 0 for no effect and ±100 for the full control effect.
SMILES,Pf growth 96h,HCMV antiviral,HCV inhibitor,Pf growth 48h
CCc1cc2c(COC(=O)c3cc(S(=O)(=O)N4CCOCC4)ccc3F)cc(=O)oc2cc1O,15µM*,-39,?,?
Cc1ccccc1-n1nnnc1SCc1csc(-c2ccccc2)n1,9.3µM*,54,?,.
NNC(=O)CNC(c1ccccc1)c1cc(Br)ccc1NC(=O)c1ccc(Br)cc1 (centres undefined),-9%,-31,?,8.3µM*
O=Cc1c(NCc2ccc(F)cc2)c2ccccc2[nH]c1=O,10µM*,-2,4%,-12%
COc1ccc(Cl)cc1NC(=O)CSc1nc(-c2ccccc2)c2ccccc2n1,.,-15,.,.
N/C(=N\OC(=O)c1ccc(Cl)c([N+](=O)[O-])c1)c1ccccn1,?,-63*,?,72%
COc1cccc(C(=O)Nc2cccc(-c3cn4c(C)csc4n3)c2)c1OC,.,8,.,.
COCCCn1c(SCC(=O)N2CCCC(C)C2)nnc1-c1ccco1 (centres undefined),0.59µM*,18,12%,-5%
COc1ccc(NC(=O)CC2C(=O)N(c3ccc(Cl)cc3)C(=S)N2CCc2ccncc2)cc1 (centres undefined),13µM*,-22,8%,?
Cc1ccc2nc3c(cc(C(=O)NCc4ccco4)c(=N)n3Cc3ccco3)c(=O)n2c1,-1%,-61*,4.5µM*,1.7µM*
CN1C(=O)C(O)(CC(=O)/C=C/c2ccco2)c2ccccc21 (centres undefined),38%,-28,5%,-4%
Cc1c(C(=O)c2cccc3ccccc23)c2cccc3c2n1[C@H](CN1CCOCC1)CO3,.,-98*,?,.
COc1ccc(CCN2C(=O)CC(NC34CC5CC(CC(C5)C3)C4)C2=O)cc1OC (centres undefined),37%,-28,-15%,?
COc1ccc(N2C(=O)NC3CC2(C)Oc2ccc(Cl)cc23)cc1OC (centres undefined),.,-31,-22%,?
O=[N+]([O-])c1nn(-c2ccc3c(c2)OCCO3)n(O)c1=NC1CCN(Cc2ccccc2)CC1,?,-35,?,32%
CCOc1ncccc1C(=O)Nc1ccc(S(=O)(=O)N2CCCC2)cc1,7%,-16,-9%,-15%
Cc1ccc(N/C=C(\[N+](=O)[O-])S(=O)(=O)c2ccccc2)cc1,14%,-21,-3%,9%
S=C(NCCc1ccccc1)N1CCN(C23CC4CC(CC(C4)C2)C3)CC1,89%,-34,?,9.3µM*
COc1ccccc1NC(=O)N1CCCC(c2nc3c(nnn3Cc3ccc(C)cc3)c(=O)[nH]2)C1 (centres undefined),-6%,-16,-18%,9.3µM*
CCOC(=O)c1cnc2ccccc2c1Nc1ccc(C(=O)O)cc1,?,-3,-10%,?
Cc1cc2oc(C(=O)Nc3ccc(S(N)(=O)=O)cc3)cc(=O)c2cc1C,.,3,.,.
CNc1nc2cnc(Nc3cccc(F)c3)cc2n1-c1cccc(C(F)(F)F)c1,.,-30,.,.
CN1CCc2c(sc(NC(=O)c3ccc4ccccc4c3)c2C(N)=O)C1,?,.,.,-70%
CCN1C(=O)C2(c3ccccc31)c1c(oc3ccc(C)cc3c1=O)C(=O)N2CCCOC(C)C (centres undefined),.,-15,.,.
Cc1oc(-c2ccccc2Cl)nc1CSCC(=O)NC1CCCC1,?,-75*,-12%,.
SMILES,Pf growth 96h,HCMV antiviral,HCV inhibitor,Pf growth 48h
CC(=O)Nc1ccc(NC(=O)CSc2nc(=O)n(CCCN3CCOCC3)c3c2CCC3)cc1,.,-13,.,.
COC(=O)c1c(NC(=O)CSc2ncnc3c2cnn3-c2ccccc2Cl)sc2c1CCCC2,?,-85*,?,?
Cc1cccc(Oc2nc3c(c(=O)n(C)c(=O)n3C)n2Cc2ccccc2)c1C,.,4,.,.
O=C(Nc1ccncc1)C1CCN(S(=O)(=O)c2ccc(Cl)c(C(F)(F)F)c2)CC1,12µM*,-27,?,?
O=C(CSCc1ccc(Cl)cc1)Nc1ccc(-c2nnc(-c3ccccc3)o2)cc1,-10%,40,7.1µM*,33%
COc1ccc(OC)c(NC(=O)c2cnc3n(c2=O)CCS3)c1,8.3µM*,-4,6%,.
CN1/C(=C\P(=O)(N(C)C)N(C)C)C(C)(C)c2ccccc21,?,-93*,4%,-72%
O=C(O)CSc1nc2ccccc2n1-c1ccccc1,-24%,22,19%,5%
